# Where “and” joins values, the source holds several entries; their conditions need not be identical. Identical values can stand only once. Records with an inconclusive call do not appear. Entries that show only a call come without a potency. Some compounds were tested as several samples or in several runs, with calls that do not always agree. Calls of active or inactive are those of the source. Calls come from the whole dose curve; as a rule, active = well fitted curve in the direction sought with a large enough effect in the repeat runs; inconclusive = weak or mixed curves; inactive = no such curve, though single readings can be large; an effect the other way counts as inactive or inconclusive.
# What was measured:
# [1] = A CellTox Green Cytotoxicity Assay to monitor cytotoxicity in HEK293 cells - 32 hour (AID 1224881); settings: CellTox Green fluorescence; series mostly up to 76.8 µM; note: nearly all actives have a fitted effect of over 40% in size
# How it was run: (§1)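 Seeding of HEK293 cells together with cytotoxicity dye preceded a 5 h incubation at 37 C/5% CO2. Test compounds in DMSO were then added and fluorescence monitored across 40 h.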
# [2] = A CellTox Green Cytotoxicity Assay to monitor cytotoxicity in HepG2 cells - 0 hour (AID 1224882); settings: CellTox Green fluorescence; series mostly up to 76.8 µM; note: nearly all actives have a fitted effect of over 35% in size
# How it was run: (§2)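 Nonlytic assay: viable cells exclude the dye, so fluorescence scales with cell death. HepG2 at 600 cells/well, compounds added after 5 h, signal read across 40 h.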
# [3] = A CellTox Green Cytotoxicity Assay to monitor cytotoxicity in HepG2 cells - 32 hour (AID 1224883); settings: CellTox Green fluorescence; series mostly up to 76.8 µM; note: nearly all actives have a fitted effect of over 50% in size
# How it was run: as §2
# [4] = A CellTox Green Cytotoxicity Assay to monitor cytotoxicity in HEK293 cells - 8 hour (AID 1224884); settings: CellTox Green fluorescence; series mostly up to 76.8 µM; note: nearly all actives have a fitted effect of over 35% in size
# How it was run: as §1
# [5] = qHTS RealTime-Glo MT Cell Viability Assay in HepG2 cells - 16 hour (AID 1224885); settings: RealTime-Glo luminescence; series mostly up to 76.8 µM; note: nearly all actives have a fitted effect of over 50% in size
# How it was run: (§3)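 HepG2 cells (600/well) were dispensed with RealTime-Glo reagents, incubated 5 h at 37 °C, then treated with compounds in DMSO for up to 40 h. Nonlytic NanoLuc luminescence reflecting viable cells was read at each stated time point.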
# [6] = qHTS RealTime-Glo MT Cell Viability Assay in HEK293 cells - 24 hour (AID 1224886); settings: RealTime-Glo luminescence; series mostly up to 76.8 µM; note: nearly all actives have a fitted effect of over 50% in size; note: potency is the fitted concentration of half-maximal effect
# How it was run: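 HEK293 cells seeded with NanoLuc/prosubstrate reagent, rested 5 h at 37 C, then dosed and kept at 37 C up to 40 h. Nonlytic real-time luminescence from viable cells read at 0, 8, 16, 24, 32 and 40 h.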
# [7] = qHTS RealTime-Glo MT Cell Viability Assay in HEK293 cells - 8 hour (AID 1224887); settings: RealTime-Glo luminescence; series mostly up to 76.8 µM; note: top concentration of the series differs between compounds; nearly all actives have a fitted effect of over 50% in size
# How it was run: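 Tox21 screen in HEK293 using RealTime-Glo MT chemistry, with cells and reagent co-dispensed. Luminescence proportional to viable cell number was captured at intervals during 40 h compound exposure at 37 C.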
# [8] = A CellTox Green Cytotoxicity Assay to monitor cytotoxicity in HEK293 cells - 16 hour (AID 1224888); settings: CellTox Green fluorescence; series mostly up to 76.8 µM; note: nearly all actives have a fitted effect of over 35% in size
# How it was run: as §1
# [9] = qHTS RealTime-Glo MT Cell Viability Assay in HepG2 cells - 0 hour (AID 1224889); settings: RealTime-Glo luminescence; series mostly up to 76.8 µM; note: nearly all actives have a fitted effect of over 50% in size; note: potency is the fitted concentration of half-maximal effect
# How it was run: as §3
# [10] = A CellTox Green Cytotoxicity Assay to monitor cytotoxicity in HepG2 cells - 8 hour (AID 1224890); settings: CellTox Green fluorescence; series mostly up to 76.8 µM; note: nearly all actives have a fitted effect of over 45% in size
# How it was run: as §2
Structure (SMILES),Potency [1],outcome [2],Potency [3],outcome [4],Potency [5],Potency [6],Potency [7],Potency [8],Potency [9],outcome [10]
COc1ccc([N+](=O)[O-])cc1N,inactive,inactive,inactive,inactive,inactive,inactive,inactive,inactive,inactive,inactive
CCCCCCCO,inactive,inactive,inactive,inactive,inactive,inactive,inactive,inactive,inactive,inactive
CC(C)=CCl,inactive,inactive,inactive,inactive,inactive,inactive,inactive,inactive,inactive,inactive
COc1ccc(C)cc1N,inactive,inactive,inactive,inactive,inactive,inactive,inactive,inactive,inactive,inactive
CC(CCl)OP(=O)(OC(C)CCl)OC(C)CCl (centres undefined),inactive,inactive,inactive,inactive,inactive,inactive,inactive,inactive,inactive,inactive
OC1C(O)C(O)C(O)C(O)C1O (centres undefined),inactive,inactive,inactive,inactive,inactive,inactive,inactive,inactive,inactive,inactive
N#Cc1ccccc1,inactive,inactive,inactive,inactive,inactive,inactive,inactive,inactive,inactive,inactive
CCCCCC(=O)O,inactive,inactive,inactive,inactive,inactive,inactive,inactive,inactive,inactive,inactive
CCCCOC(=O)c1ccc(N)cc1,inactive,inactive,inactive,inactive,inactive,inactive,inactive,inactive,24.2 µM (active) and inactive,inactive
Nc1nc(N)nc(-c2ccccc2)n1,inactive,inactive,inactive,inactive,inactive,inactive,inactive,inactive,inactive,inactive
C[C@]12CC[C@@H]3c4ccc(O)cc4CC[C@H]3[C@@H]1C[C@@H](O)[C@@H]2O,inactive,inactive,inactive,inactive,inactive,inactive,inactive,inactive,inactive,inactive
COCCOC(=O)c1ccccc1C(=O)OCCOC,inactive,inactive,inactive,inactive,inactive,inactive,inactive,inactive,inactive,inactive
O=C(O)c1ccccc1C(=O)O,inactive,inactive,inactive,inactive,inactive,inactive,inactive,inactive,inactive,inactive
O=S(=O)(O)c1ccccc1,inactive,inactive,inactive,inactive,inactive,inactive,inactive,inactive,inactive,inactive
CC(=O)OCc1ccco1,inactive,inactive,inactive,inactive,inactive,inactive,inactive,inactive,inactive,inactive
CCCCCCCCCCCC(=O)OC,inactive,inactive,inactive,inactive,inactive,inactive,inactive,inactive,inactive,inactive
CC(=O)CCC=C(C)C,inactive,inactive,inactive,inactive,inactive,inactive,inactive,inactive,inactive,inactive
CSc1ccc(Cl)cc1,inactive,inactive,inactive,inactive,inactive,inactive,inactive,inactive,inactive,inactive
C=C(C)CNCC,inactive,inactive,inactive,inactive,inactive,inactive,inactive,inactive,inactive,inactive
C=CC(C)CCCC(C)(C)O (centres undefined),inactive,inactive,inactive,inactive,inactive,inactive,inactive,inactive,inactive,inactive
O=C(O)CCCCCCCCC(=O)O,inactive,inactive,inactive,inactive,inactive,inactive,inactive,inactive,inactive,inactive
NCCNCCN,inactive,inactive,inactive,inactive,inactive,inactive,inactive,inactive,inactive,inactive
O=C1c2ccccc2CCc2ccccc21,inactive,inactive,inactive,inactive,inactive,inactive,inactive,inactive,inactive,inactive
C=CC(=O)OCCC(=O)O,inactive,inactive,inactive,inactive,inactive,inactive,inactive,inactive,inactive,inactive
C=Cc1ccc(C)cc1,inactive,inactive,inactive,inactive,inactive,inactive,inactive,inactive,inactive,inactive

Structure (SMILES),Potency [1],outcome [2],Potency [3],outcome [4],Potency [5],Potency [6],Potency [7],Potency [8],Potency [9],outcome [10]
CN/C(=C\[N+](=O)[O-])NCCSCc1csc(CN(C)C)n1,inactive,inactive,inactive,inactive,inactive,inactive,inactive,inactive,inactive,inactive
CC1(C)S[C@@H]2[C@H](NC(=O)COc3ccccc3)C(=O)N2[C@H]1C(=O)O,inactive,inactive,inactive,inactive,inactive,inactive,inactive,inactive,inactive,inactive
CC(C)OP(=O)(CP(=O)(OC(C)C)OC(C)C)OC(C)C,inactive,inactive,inactive,inactive,inactive,inactive,inactive,inactive,inactive,inactive
C=CCc1ccc(OC)c(OC)c1,inactive,inactive,inactive,inactive,inactive,inactive,inactive,inactive,inactive,inactive
O=C(O)c1ccc(C(=O)O)c(C(=O)O)c1,inactive,inactive,inactive,inactive,inactive,inactive,inactive,inactive,inactive,inactive
C=CCCCCCCCCC(=O)O,inactive,inactive,inactive,inactive,inactive,inactive,inactive,inactive,inactive,inactive
COC(=O)CCCC(=O)OC,inactive,inactive,inactive,inactive,inactive,inactive,inactive,inactive,inactive,inactive
COc1cc(OC)c(C(=O)CCCN2CCCC2)c(OC)c1,inactive,inactive,inactive,inactive,inactive,inactive,inactive,inactive,inactive,inactive
c1ccc(Oc2ccccc2)cc1,inactive,inactive,inactive,inactive,inactive,inactive,inactive,inactive,inactive,inactive
O=C(O)c1cc2ccccc2cc1O,inactive,inactive,inactive,inactive,inactive,inactive,inactive,inactive,inactive,inactive
COc1ccccc1OCC(O)CO (centres undefined),inactive,inactive,inactive,inactive,inactive,inactive,inactive,inactive,inactive,inactive
OCc1ccccc1,inactive,inactive,inactive,inactive,inactive,inactive,inactive,inactive,inactive,inactive
CCOC(=O)c1ccc(N)cc1,,inactive,inactive,inactive,inactive,inactive,inactive,inactive,inactive,inactive
CCOCC(=O)O,,inactive,inactive,inactive,inactive,inactive,inactive,inactive,inactive,inactive
NCCCCCCN,,inactive,inactive,inactive,inactive,inactive,inactive,inactive,inactive,inactive
CC(=O)CC(C)(C)O,,inactive,inactive,inactive,inactive,inactive,inactive,inactive,inactive,inactive
CN1C(=O)CC[C@H]1c1cccnc1,,inactive,inactive,inactive,inactive,inactive,inactive,inactive,inactive,inactive
CN(C)c1ccc(Cc2ccc(N(C)C)cc2)cc1,,inactive,inactive,inactive,inactive,22 µM (active) and 21.9 µM (active),,inactive,inactive,inactive
COc1ccc(OC)cc1,,inactive,inactive,inactive,inactive,inactive,inactive,inactive,inactive,inactive
CCCCCCCCCCO,,inactive,inactive,inactive,inactive,inactive,inactive,,inactive,inactive
CCNc1cccc(C)c1,,inactive,inactive,inactive,inactive,inactive,inactive,inactive,inactive,inactive
Cc1ccc2ncccc2c1,,inactive,inactive,inactive,inactive,inactive,inactive,inactive,inactive,inactive
CC1(C)CC(N)CC(C)(CN)C1 (centres undefined),,inactive,inactive,inactive,inactive,inactive,inactive,inactive,inactive,inactive
CC(=O)Oc1ccc(C)cc1,,inactive,inactive,inactive,inactive,inactive,inactive,inactive,inactive,inactive
O=S(=O)(O)c1ccc(N=Nc2c(O)ccc3cc(S(=O)(=O)O)ccc23)cc1,,inactive,inactive,inactive,inactive,inactive,,inactive,inactive,inactive

Structure (SMILES),Potency [1],outcome [2],Potency [3],outcome [4],Potency [5],Potency [6],Potency [7],Potency [8],Potency [9],outcome [10]
Nc1ccc(Cl)c(N)c1,,inactive,inactive,inactive,inactive,inactive,inactive,inactive,inactive,inactive
Cc1ccc([N+](=O)[O-])cc1S(=O)(=O)O,,inactive,inactive,inactive,inactive,inactive,inactive,inactive,inactive,inactive
CC(C)CCCCCCCOC(=O)CCCCC(=O)OCCCCCCCC(C)C,,inactive,inactive,inactive,inactive,inactive,inactive,inactive,inactive,inactive
CCO[Si](CCCN)(OCC)OCC,,inactive,inactive,inactive,inactive,inactive,inactive,inactive,inactive,inactive
Brc1ccc(Br)c(Br)c1,,inactive,inactive,inactive,inactive,inactive,inactive,inactive,inactive,inactive
CC(C)c1cccc(C(C)C)c1,,inactive,inactive,inactive,inactive,inactive,inactive,inactive,inactive,inactive
O=C(O)/C=C/C(=O)O,,inactive,inactive,inactive,inactive,inactive,inactive,inactive,inactive,inactive
CC(C)CC(=O)CC(C)CC(C)C (centres undefined),,inactive,inactive,inactive,inactive,inactive and 19.5 µM (active),inactive,inactive,inactive,inactive
CNC(=O)Oc1ccc2c(c1)[C@]1(C)CCN(C)[C@@H]1N2C,,inactive,inactive,inactive,inactive,inactive,inactive,inactive,inactive,inactive
C=C(C)C(=O)OCC(C)C,,inactive,inactive,inactive,inactive,inactive,inactive,inactive,inactive,inactive
C=C(C)[C@H]1CC=C(C)C(=O)C1,,inactive,inactive,inactive,inactive,inactive,inactive,inactive,inactive,inactive
CCO[Si](CCC#N)(OCC)OCC,,inactive,inactive,inactive,inactive,inactive,inactive,inactive,inactive,inactive
O=C1CCCC1,,inactive,inactive,inactive,inactive,inactive,inactive,inactive,inactive,inactive
CC(C)(C#N)c1cc(Cn2cncn2)cc(C(C)(C)C#N)c1,,inactive,inactive,inactive,inactive,inactive,inactive,inactive,inactive,inactive
CCCCCCO,,inactive,inactive,inactive,inactive,inactive,inactive,inactive,inactive,inactive
CN(C)CCOC(=O)COc1ccc(Cl)cc1,,inactive,inactive,inactive,inactive,inactive,inactive,inactive,inactive,inactive
NC(=S)NNC(N)=S,,inactive,inactive,inactive,inactive,inactive,inactive,inactive,inactive,inactive
CCOC(=O)n1ccn(C)c1=S,,inactive,inactive,inactive,inactive,inactive,inactive,inactive,inactive,inactive
CC(=O)c1ccc(O)cc1,,inactive,inactive,inactive,inactive,inactive,inactive,inactive,inactive,inactive
CC(CCO)CC(C)(C)C (centres undefined),,inactive,inactive,inactive,inactive,inactive,inactive,inactive,inactive,inactive
CC(C)CC(C)O (centres undefined),,inactive,inactive,inactive,inactive,inactive,inactive,inactive,inactive,inactive
COCCCN,,inactive,inactive,inactive,inactive,inactive,inactive,inactive,inactive,inactive
Cc1ccc(S(=O)(=O)N=C=O)cc1,,inactive,inactive,inactive,inactive,inactive,inactive,inactive,inactive,inactive
O=[N+]([O-])c1ccc2nc[nH]c2c1,,inactive,inactive,inactive,inactive,inactive,inactive,inactive,inactive,inactive
CCNc1ccccc1,,inactive,inactive,inactive,inactive,inactive,inactive,inactive,inactive,inactive

# Reference: PubChem BioAssay (Tox21)
